The text below walks through data of PubChem BioAssay (NCATS).

Experiment [1] can be described thus: qHTS profiling for inhibitors of Plasmodium falciparum proliferation (AID 504749). Further: nearly all actives have a fitted effect of over 60% in size.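 On activity, negative = inhibition: 0% = DMSO vehicle and full inhibition = artemisinin control.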 Conditions: P. falciparum in erythrocytes, SYBR Green DNA, 72 h. The gist of the method: (§1)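 Three-day growth assay of blood-stage parasites in erythrocytes (0.3% parasitemia, 2.5% hematocrit) at 37 C, 5% CO2, quantified by SYBR Green DNA staining after overnight detergent lysis.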
A general note: In qHTS, concentration-response curves come from the screen itself.

The next experiment deals with 3D7. The experiment is described as above. Conditions: P. falciparum in erythrocytes, SYBR Green DNA, 72 h; series mostly up to 28.7 µM. In outline:
as §1

A further experiment concerns ATS189. The experiment is described as above. Conditions: P. falciparum in erythrocytes, SYBR Green DNA, 72 h; series mostly up to 28.7 µM. The gist of the method:
as §1

A further experiment relates to C2A. The experiment is described as above. Conditions: P. falciparum in erythrocytes, SYBR Green DNA, 72 h; series mostly up to 28.7 µM. The gist of the method:
as §1

The subject of another experiment is CP185. The description is as above. Conditions: P. falciparum in erythrocytes, SYBR Green DNA, 72 h; series mostly up to 28.7 µM. In outline: as §1
A further experiment has as its system CP192. The experiment is described as above. Conditions: P. falciparum in erythrocytes, SYBR Green DNA, 72 h; series mostly up to 28.7 µM. The gist of the method:
as §1

The subject of the next experiment is CP201. The description is as above. Conditions: P. falciparum in erythrocytes, SYBR Green DNA, 72 h; series mostly up to 28.7 µM. In outline:
as §1

Another experiment relates to CP211. The description is as above. Conditions: P. falciparum in erythrocytes, SYBR Green DNA, 72 h; series mostly up to 28.7 µM. In outline: as §1
A further experiment relates to CP215. The experiment is described as above. Conditions: P. falciparum in erythrocytes, SYBR Green DNA, 72 h; series mostly up to 28.7 µM. In outline: as §1
Another experiment relates to CP217. The description is as above. Conditions: P. falciparum in erythrocytes, SYBR Green DNA, 72 h; series mostly up to 28.7 µM. In outline: as §1
Experiment [2] in a line: qHTS for identification of novel therapeutic agents for treatment of microphthalmiaassociated transcription factor (MiT) renal cell carcinoma (RCC) (AID 1963991; calls by dose curve). Conditions: CellTiter-Glo, 48 h; for z-score: stronger effect = lower value. The gist of the method:
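Three TFE3-fusion RCC cell lines (UOK109, UOK124, UOK145), 500 cells/well, were exposed to the 1912-compound MIPE 4.0 library for 48 hours at 37 C. Viability was read by CellTiter-Glo luminescence, normalised to DMSO (100%) and empty wells (0%), with 11-concentration curve fits.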

For the next experiment, the system named is 7G8. Put plainly: qHTS profiling for inhibitors of Plasmodium falciparum proliferation (AID 504749). Further: nearly all actives have a fitted effect of over 60% in size.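 On activity, negative = inhibition: 0% = DMSO vehicle and full inhibition = artemisinin control.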 Conditions: P. falciparum in erythrocytes, SYBR Green DNA, 72 h; series mostly up to 28.7 µM. The gist of the method: as §1
The next experiment concerns AA1029. The description is as above. Conditions: P. falciparum in erythrocytes, SYBR Green DNA, 72 h; series mostly up to 28.7 µM. In outline:
as §1

For the next experiment, the system named is AS120. Described as above. Conditions: P. falciparum in erythrocytes, SYBR Green DNA, 72 h; series mostly up to 28.7 µM. In outline:
as §1

A further experiment has as its system ATS95. The experiment is described as above. Conditions: P. falciparum in erythrocytes, SYBR Green DNA, 72 h; series mostly up to 28.7 µM. In outline: as §1
A further experiment has as its system CP191. The description is as above. Conditions: P. falciparum in erythrocytes, SYBR Green DNA, 72 h; series mostly up to 28.7 µM. The gist of the method: as §1
Another experiment relates to CP194. The experiment is described as above. Conditions: P. falciparum in erythrocytes, SYBR Green DNA, 72 h; series mostly up to 28.7 µM. The gist of the method: as §1
Where [3] appears, read: at 28.7 µM (top of the series), parasite line A.
[4] abbreviates: at 28.7 µM (top of the series), parasite line B.
The mark [5] stands for this setting: TFE3-RCC UOK109 viability, measured here: UOK109 Z-AUC.
Where [6] appears, read: TFE3-RCC viability, measured here: UOK124 Z-AUC.
[7] abbreviates: TFE3-RCC viability, measured here: UOK145 Z-AUC.

Values joined by “and” are separate entries in the source; they are usually repeats but may differ in a detail not shown here. Equal entries are not always repeated. Inconclusive results are not listed. Active and inactive are the calls of the source. Unless noted, the call rests on the fitted dose curve; in most records, active means well fitted inhibition curve with a large enough effect; inconclusive means small, poorly fitted or top-dose-only effect; inactive means flat fitted curve, though single readings scatter.
Potency means the concentration at half of the fitted maximal effect.

With `Cc1cccc(C)c1OCC(C)N` (centres undefined), the activity, negative = inhibition in [1] (setting [3]) is 7.67% (inactive); in [1] (setting [4]), -7.13% (inactive). Also, the call with 3D7, with C2A, in the experiment on CP185 and in the experiment with CP201 was inactive. The Potency result in the experiment on ATS189, in the experiment on CP192, in the experiment on CP211, in the experiment on CP215 and with CP217 was “inactive” throughout.
`Clc1ccc(-c2nc3sccn3c2C=NOCc2ccc(Cl)c(Cl)c2)cc1`: the z-score stood at 0.77 in [2] (setting [5]), 0.598 in experiment [2] (setting [6]) and 0.227 in [2] (setting [7]).
For `CC(=NNC(=S)N1CCC1)c1ccccn1`, the Potency in [2] (TFE3-RCC UOK109 viability, active = Z-AUC below -0.8 in all three lines) is 3.32 nM (active). In addition, the z-score was -4 in experiment [2] (setting [5]), -1.96 in experiment [2] (setting [6]) and -2.39 in experiment [2] (setting [7]).
In the case of `C[N+](C)(C)CCCCCC[N+](C)(C)C`, the activity, negative = inhibition was 4.23% (inactive) in experiment [1] (setting [3]) and 5.66% (inactive) in experiment [1] (setting [4]). Further, the molecule was classed as inactive in the experiment on 3D7, in the experiment on AA1029, in the experiment with ATS95, in the experiment with C2A, in the experiment with CP185 and with CP201. Besides, the Potency entry in the experiment with 7G8, with AS120, in the experiment with ATS189, in the experiment on CP191, in the experiment on CP192 and in the experiment on CP194 was “inactive” in each case. The Potency entry in the experiment with CP211, in the experiment with CP215 and in the experiment on CP217 was “inactive” each time.
For `C[C@@H](O)[C@H]1C(=O)N2C(C(=O)O)=C(S[C@@H]3CN[C@H](C(=O)N(C)C)C3)[C@H](C)[C@H]12`, the activity, negative = inhibition was 10.4% (inactive) in experiment [1] (setting [3]) and 13.7% (inactive) in experiment [1] (setting [4]). Further, the call in the experiment on 3D7, with AA1029, with ATS95, in the experiment on C2A, with CP185 and with CP201 was inactive. For the same molecule, the Potency entry in the experiment with 7G8, with AS120, with ATS189, with CP191, in the experiment with CP192 and in the experiment with CP194 was “inactive” in each case. Also, the Potency entry in the experiment with CP211, in the experiment on CP215 and with CP217 was “inactive” throughout.
Take `CC(=O)c1ccc(S(=O)(=O)NC(=O)NC2CCCCC2)cc1`: the figures for the activity, negative = inhibition in experiment [1] (setting [3]) and in experiment [1] (setting [4]) were 3.57% (inactive) and 7.49% (inactive), respectively. Moreover, the molecule was classed as inactive with 3D7, in the experiment on AA1029, in the experiment with ATS95, with C2A, in the experiment on CP185 and with CP201. Besides, the Potency entry in the experiment with 7G8, in the experiment on AS120, in the experiment with ATS189, in the experiment with CP191, with CP192 and in the experiment with CP194 was “inactive” in each case. Further, the Potency result with CP211, in the experiment on CP215 and in the experiment on CP217 was “inactive” throughout.
As to `NC(N)=Nc1nc(CSCC/C(N)=N/S(N)(=O)=O)cs1`, the activity, negative = inhibition in experiment [1] (setting [3]) was -15% (inactive); in [1] (setting [4]) it was 4.88% (inactive). Moreover, the molecule was called inactive in the experiment with 3D7, with AA1029, in the experiment with ATS95, in the experiment on C2A, in the experiment with CP185 and with CP201. Further, the Potency result in the experiment on 7G8, in the experiment with AS120, in the experiment on ATS189, in the experiment on CP191, in the experiment with CP192 and with CP194 was “inactive” in each case. For the same molecule, the Potency result in the experiment on CP211, with CP215 and with CP217 was “inactive” each time.
For `CC(=O)CCCCn1c(=O)c2c(ncn2C)n(C)c1=O`, the activity, negative = inhibition in [1] (at 12.8 µM (top of the series), parasite line A) was -2.51% (inactive); in experiment [1] (at 12.8 µM (top of the series), parasite line B), 2.9% (inactive). Also, the molecule was classed as inactive in the experiment with 3D7, in the experiment with AA1029, in the experiment on ATS95, in the experiment on C2A, in the experiment on CP185 and with CP201. Also, the Potency entry in the experiment on 7G8, in the experiment on AS120, in the experiment with ATS189, in the experiment on CP191, with CP192 and with CP194 was “inactive” in each case. The Potency entry with CP211, with CP215 and in the experiment with CP217 was “inactive” each time.
Turning to `CC[C@H]1OC(=O)[C@H](C)[C@@H](O[C@H]2C[C@@](C)(OC)[C@@H](O)[C@H](C)O2)[C@H](C)[C@@H](O[C@@H]2O[C@H](C)C[C@H](N(C)C)[C@@H]2O)[C@](C)(O)C[C@@H](C)CN(C)[C@H](C)[C@@H](O)[C@]1(C)O`, the z-score is -4 in experiment [2] (setting [5]), 0.7 in experiment [2] (setting [6]) and 0.923 in [2] (setting [7]).
Regarding `COc1ccccc1N1CCN(CCCNc2cc(=O)n(C)c(=O)n2C)CC1`, the activity, negative = inhibition is -3.41% (inactive) and -6.84% (inactive) in experiment [1] (setting [3]); -11.7% (inactive) and -0.932% (inactive) in [1] (setting [4]). For the same molecule, the molecule was called inactive with 3D7, with AA1029, in the experiment on ATS95, with C2A, in the experiment on CP185 and with CP201. The Potency entry in the experiment with 7G8, in the experiment on AS120, in the experiment on ATS189, in the experiment with CP191, in the experiment with CP192 and in the experiment on CP194 was “inactive” in each case. The Potency result with CP211, in the experiment on CP215 and in the experiment with CP217 was “inactive” in each case.
For the molecule `O=c1[nH]cnc2c1ncn2[C@H]1CC[C@@H](CO)O1`, the activity, negative = inhibition in experiment [1] (setting [3]) is -0.993% (inactive); in experiment [1] (setting [4]), 7.28% (inactive). Besides, the call with 3D7, with AA1029, with ATS95, in the experiment with C2A, with CP185 and in the experiment with CP201 was inactive. In addition, in the experiment on 7G8, the Potency is 10 µM (active). In addition, the Potency result in the experiment with AS120, in the experiment on ATS189, in the experiment on CP192, with CP194, with CP211 and with CP215 was “inactive” each time. In addition, the Potency entry with CP217 was “inactive”.
As for `COc1ccc2c3c1OC1C[C@@H](O)C=C[C@@]31CCN(C)C2` (some centres undefined), the z-score in experiment [2] (setting [5]) was 0.657; in [2] (setting [6]) it was 0.378; in experiment [2] (setting [7]) it was -0.117.
With `O=C1Nc2ccc(Cl)cc2C(C#CC2CC2)(C(F)(F)F)O1` (centres undefined), the activity, negative = inhibition in experiment [1] (setting [3]) was -18.6% (inactive); in experiment [1] (setting [4]), 0.376% (inactive). The molecule was classed as inactive in the experiment with 3D7, in the experiment on AA1029, with ATS95, in the experiment on C2A, with CP185 and in the experiment on CP201. Moreover, the Potency in the experiment on 7G8 was 11.2 µM (active). For the same molecule, the Potency entry in the experiment on ATS189, with CP191, in the experiment with CP192, in the experiment on CP211 and in the experiment on CP217 was “inactive” in each case.
Regarding `C[N+]1(C)[C@@H]2CC(OC(=O)[C@H](CO)c3ccccc3)C[C@H]1[C@H]1O[C@@H]12` (some centres undefined), the z-score in experiment [2] (setting [5]) turned out to be 0.318; in experiment [2] (setting [6]), 0.652; in experiment [2] (setting [7]), 0.553.
